Read-out in assay [1]: Thrombomodulin, THBD (gene 7056)
Nature of the assay: BSK_CASM3C_Thrombomodulin: BioMAP Diversity Plus: CASM3C Assay for Thrombomodulin Biomarker Activity (AID 2283051).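 Note: thrombomodulin protein level measured by ELISA 24 h after dosing.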 The note with it: primary human coronary artery smooth muscle cells; actives raise or lower the signal.

Read-out in assay [2]: Tissue Factor, F3 (gene 2152)
The experiment in a line: BSK_CASM3C_TissueFactor: BioMAP Diversity Plus: CASM3C Assay for Tissue Factor Biomarker Activity (AID 2283052).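 Note: cell surface tissue factor protein level read by ELISA.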 Particulars: primary human coronary artery smooth muscle cells; actives raise or lower the signal.

Read-out in assay [3]: Interferon-gamma inducible Protein 10 (IP10), CXCL10 (gene 3627)
The experiment in a line: BSK_hDFCGF_IP10: BioMAP Diversity Plus: hDFCGF Assay for Interferon-gamma inducible Protein 10 (IP10) Biomarker Activity (AID 2283053). The note with it: primary human foreskin fibroblasts; actives raise or lower the signal. In short, it runs like this:
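Cells: human dermal foreskin fibroblasts. Exposure: 24 h post-dosing. Detection: IP-10 ELISA, with values expressed against DMSO controls and fitted in both directions.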

Read-out in assay [4]: Urokinase-type plasminogen activator receptor (uPAR), PLAUR (gene 5329)
The experiment in a line: BSK_CASM3C_uPAR: BioMAP Diversity Plus: CASM3C Assay for Urokinase-type plasminogen activator receptor (uPAR) Biomarker Activity (AID 2283054).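 Note: cell-surface uPAR protein level quantified by ELISA.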 The note with it: primary human coronary artery smooth muscle cells; actives raise or lower the signal.

Read-out in assay [5]: Vascular cell adhesion molecule 1 (VCAM1), VCAM1 (gene 7412)
Nature of the assay: BSK_CASM3C_VCAM1: BioMAP Diversity Plus: CASM3C Assay for Vascular cell adhesion molecule 1 (VCAM1) Biomarker Activity (AID 2283055).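 Note: VCAM-1 protein level quantified by ELISA on the cells.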 The note with it: primary human coronary artery smooth muscle cells; actives raise or lower the signal.

Read-out in assay [6]: Collagen III, COL3A1 (gene 1281)
The experiment in a line: BSK_hDFCGF_CollagenIII: BioMAP Diversity Plus: hDFCGF Assay for Collagen III Biomarker Activity (AID 2283056). Particulars: primary human foreskin fibroblasts; actives raise or lower the signal. The method in brief:
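Human foreskin primary fibroblasts were exposed to test chemicals for 24 h, after which collagen III was quantified by ELISA. Activity was fitted bidirectionally against DMSO as negative control and baseline.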

Read-out in assay [7]: Epidermal growth factor receptor (EGFR), EGFR (gene 1956)
Nature of the assay: BSK_hDFCGF_EGFR: BioMAP Diversity Plus: hDFCGF Assay for Epidermal growth factor receptor (EGFR) Biomarker Activity (AID 2283057). Particulars: primary human foreskin fibroblasts; actives raise or lower the signal. The method in brief: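 Dosing human primary skin fibroblasts, then measuring surface EGFR by ELISA at 24 h, gives the endpoint; gains and losses relative to DMSO were fitted in both directions.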

Read-out in assay [8]: Interleukin-8 (IL8), CXCL8 (gene 3576)
Nature of the assay: BSK_hDFCGF_IL8: BioMAP Diversity Plus: hDFCGF Assay for Interleukin-8 (IL8) Biomarker Activity (AID 2283058). The note with it: primary human foreskin fibroblasts; actives raise or lower the signal. In short, it runs like this: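 hDFCGF human dermal fibroblasts; 24 h chemical exposure; IL-8 by ELISA; bidirectional curve fit vs DMSO baseline; gain or loss of signal scored.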

The nature of assay [9]: BSK_hDFCGF_Proliferation: Cell Proliferation Assessment in the BioMAP Diversity Plus: hDFCGF Assay (AID 2283059).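 Note: curves fitted for both rise and fall of signal versus DMSO baseline.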 Particulars: primary human foreskin fibroblasts. In short, it runs like this: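 Primary human foreskin fibroblasts, sub-confluent; […]; 10% TCA fix, 0.1% SRB stain, A560 total protein. Gain/loss fitted bidirectionally vs DMSO control.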
Read-out in assay [10]: Macrophage colony-stimulating factor (MCSF), CSF1 (gene 1435)
The experiment in a line: BSK_hDFCGF_MCSF: BioMAP Diversity Plus: hDFCGF Assay for Macrophage colony-stimulating factor (MCSF) Biomarker Activity (AID 2283060). Particulars: primary human foreskin fibroblasts; actives raise or lower the signal. In short, it runs like this: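 Human foreskin primary fibroblasts were treated with test chemical for 24 h, and M-CSF was then measured by ELISA. Data were fitted bidirectionally against DMSO as the negative control and activity baseline.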

Read-out in assay [11]: TIMP metallopeptidase inhibitor 1 (TIMP1), TIMP1 (gene 7076)
The experiment in a line: BSK_hDFCGF_TIMP1: BioMAP Diversity Plus: hDFCGF Assay for TIMP metallopeptidase inhibitor 1 (TIMP1) Biomarker Activity (AID 2283062). Particulars: primary human foreskin fibroblasts; actives raise or lower the signal. The method in brief: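 Primary human foreskin fibroblasts in the hDFCGF system were dosed with compound for 24 h, then TIMP-1 was measured by ELISA. Activity was fitted bidirectionally relative to DMSO control; parallel SRB staining assessed cytotoxicity.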

Read-out in assay [12]: Monokine induced gamma interferon (MIG), CXCL9 (gene 4283)
The experiment in a line: BSK_hDFCGF_MIG: BioMAP Diversity Plus: hDFCGF Assay for Monokine induced gamma interferon (MIG) Biomarker Activity (AID 2283063). The note with it: primary human foreskin fibroblasts; actives raise or lower the signal. The method in brief: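 ELISA read-out of MIG from primary human dermal fibroblasts 24 h post-dosing. Gain or loss of signal fitted bidirectionally, DMSO as baseline.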

Read-out in assay [13]: Matrix Metallopeptidase 1 (MMP1), MMP1 (gene 4312)
Nature of the assay: BSK_hDFCGF_MMP1: BioMAP Diversity Plus: hDFCGF Assay for Matrix Metallopeptidase 1 (MMP1) Biomarker Activity (AID 2283064). Particulars: primary human foreskin fibroblasts; actives raise or lower the signal. The method in brief:
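MMP1 levels quantified by ELISA 24 h after dosing human dermal fibroblast cultures, with parallel SRB total-protein staining for overt cytotoxicity. Data fitted in both directions against DMSO baseline.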

Read-out in assay [14]: Vascular cell adhesion molecule 1 (VCAM1), VCAM1 (gene 7412)
The experiment in a line: BSK_hDFCGF_VCAM1: BioMAP Diversity Plus: hDFCGF Assay for Vascular cell adhesion molecule 1 (VCAM1) Biomarker Activity (AID 2283065).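 For AC50: VCAM-1 protein level quantified by ELISA after 24 h chemical exposure.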 Particulars: primary human foreskin fibroblasts; actives raise or lower the signal. In short, it runs like this: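 Primary human foreskin fibroblasts (hDFCGF system) were dosed with chemical and VCAM-1 was measured by ELISA 24 h later. Bidirectional curve fitting used DMSO as negative control and activity baseline.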

Read-out in assay [15]: Plasminogen activator inhibitor-1 (PAI1), SERPINE1 (gene 5054)
Nature of the assay: BSK_hDFCGF_PAI1: BioMAP Diversity Plus: hDFCGF Assay for Plasminogen activator inhibitor-1 (PAI1) Biomarker Activity (AID 2283066). Particulars: primary human foreskin fibroblasts; actives raise or lower the signal. The method in brief:
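Fibroblasts from human foreskin were treated with test chemical. After 24 h, PAI-1 was measured by ELISA. Activity was fitted in both directions relative to DMSO.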

Read-out in assay [16]: Intercellular Adhesion Molecule 1 (ICAM1), ICAM1 (gene 3383)
The experiment in a line: BSK_KF3CT_ICAM1: BioMAP Diversity Plus: KF3CT Assay for Intercellular Adhesion Molecule 1 (ICAM1) Biomarker Activity (AID 2283067). Particulars: primary human keratinocytes with fibroblasts; actives raise or lower the signal. In short, it runs like this: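 Human keratinocyte plus foreskin fibroblast primary co-culture was exposed to chemical for 24 h. ICAM-1 was then quantified by ELISA, and the data were fit bidirectionally against DMSO as the negative control and baseline.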

Read-out in assay [17]: Interferon-gamma inducible Protein 10 (IP10), CXCL10 (gene 3627)
Nature of the assay: BSK_KF3CT_IP10: BioMAP Diversity Plus: KF3CT Assay for Interferon-gamma inducible Protein 10 (IP10) Biomarker Activity (AID 2283068). Particulars: primary human keratinocytes with fibroblasts; actives raise or lower the signal. The method in brief:
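In a primary skin co-culture of keratinocytes and fibroblasts, IP-10 is quantified by ELISA at 24 h after dosing. SRB staining of parallel wells monitors overt toxicity. Curves are fitted both directions against DMSO.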

A short description of assay [18]: BSK_KF3CT_SRB: Viability Assessment in the BioMAP Diversity Plus: KF3CT Assay (AID 2283069). Particulars: primary human keratinocytes with fibroblasts. The method in brief: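 Cytotoxicity was gauged by SRB staining (0.1% SRB, 10% TCA fixation, 560 nm) of parallel cultures at 24 h. The cells were primary human skin keratinocytes co-cultured with fibroblasts, and activity was fitted in both directions against DMSO.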

Read-out in assay [19]: Interleukin-1 alpha (IL1a), IL1A (gene 3552)
Nature of the assay: BSK_KF3CT_IL1a: BioMAP Diversity Plus: KF3CT Assay for Interleukin-1 alpha (IL1a) Biomarker Activity (AID 2283070). Particulars: primary human keratinocytes with fibroblasts; actives raise or lower the signal. The method in brief:
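IL-1a was detected by ELISA 24 h after chemical treatment of a co-culture of human skin keratinocytes and foreskin fibroblasts. Gain or loss of signal was fitted against the DMSO baseline.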

Assay [20] is described as follows: BSK_hDFCGF_SRB: Viability Assessment in the BioMAP Diversity Plus: hDFCGF Assay (AID 2283061).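 Note: cells exposed to compound for 24 h before the read.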 The note with it: primary human foreskin fibroblasts. The method in brief:
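Human foreskin primary fibroblasts were treated with compound and assessed 24 h after dosing. Total protein was measured by sulforhodamine B staining (0.1% SRB after 10% TCA fixation, 560 nm read) as a cytotoxicity marker, with bidirectional fitting against DMSO baseline.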

Here are results for three molecules from PubChem BioAssay (EPA / NIEHS).

Where “and” joins values, the source holds several entries; their conditions need not be identical. Equal entries are not always repeated. A structure can be active in one record and inactive in another. Calls of active or inactive are those of the source. Rule for the calls: active = hit-call score of the fitted dose curve at least 0.9, where 1 is the maximum; inactive = score below 0.9.

As a reminder, the AC50 is the midpoint of the concentration-response curve, whichever way the signal moves.

Take `CC(C)(C)c1ccc(O)cc1`: the outcome in assay [1], in assay [2], in [3], in assay [4], in assay [5] and in assay [6] was inactive. Moreover, the outcome in assay [7], in assay [8], in assay [9], in assay [10], in [11] and in assay [12] was inactive. Also, the result in assay [13], in assay [14], in [15], in [16], in [17] and in assay [18] was inactive. Moreover, in assay [19], the result was inactive.

With `C=CC(=O)OCC(F)(F)C(F)F`, the half-maximal activity concentration (AC50) in [1] is 37.3 µM (active) and 24.9 µM (active); in assay [3] it was 34.9 µM (active) and 29.2 µM (active); in assay [5], 23.9 µM (active) and 21.1 µM (active); in [6], 994 nM (active) and 23.9 µM (active); in assay [8], 49.8 µM (active) and 48.3 µM (active); in assay [10] it was 22.8 µM (active) and 23 µM (active). Also, the AC50 in [12] is 36.7 µM (active) and 38.4 µM (active); in assay [13], 4.6 µM (active); in assay [14] it was 20 µM (active) and 11.1 µM (active). Also, the outcome in assay [2], in [4], in [7], in [20], in assay [13] and in assay [15] was inactive. The result in assay [16], in assay [17], in assay [18] and in assay [19] was inactive.

Take `CC(C)(C)c1ccccc1OP(=O)(Oc1ccccc1)Oc1ccccc1`: the AC50 was 11.7 µM (active) in assay [1]; 20 µM (active) in assay [3]; 18.7 µM (active) in assay [5]; 2.83 µM (active) in [6]; 13.5 µM (active) in [7]; 15.6 µM (active) in assay [9]. Besides, the AC50 in [10], in assay [11], in [14] and in assay [19] was 20 µM (active) throughout. Also, the outcome in assay [2], in assay [4], in assay [8], in assay [12], in assay [13] and in assay [15] was inactive. Besides, the result in assay [16], in assay [17] and in assay [18] was inactive.
